Consider 46 compounds from ChEMBL document CHEMBL3988442, “University of Dundee, Small-Polar-MMV Screening Library” (2021).

Assay [1] concerns the target T1, Aspartate--tRNA(Asp/Asn) ligase (Mycobacterium tuberculosis (strain ATCC 25618 / H37Rv)) (UniProt P9WFW3). Also: in the data most compounds retested in dose-response had high values.
T1 sequence (whole entry): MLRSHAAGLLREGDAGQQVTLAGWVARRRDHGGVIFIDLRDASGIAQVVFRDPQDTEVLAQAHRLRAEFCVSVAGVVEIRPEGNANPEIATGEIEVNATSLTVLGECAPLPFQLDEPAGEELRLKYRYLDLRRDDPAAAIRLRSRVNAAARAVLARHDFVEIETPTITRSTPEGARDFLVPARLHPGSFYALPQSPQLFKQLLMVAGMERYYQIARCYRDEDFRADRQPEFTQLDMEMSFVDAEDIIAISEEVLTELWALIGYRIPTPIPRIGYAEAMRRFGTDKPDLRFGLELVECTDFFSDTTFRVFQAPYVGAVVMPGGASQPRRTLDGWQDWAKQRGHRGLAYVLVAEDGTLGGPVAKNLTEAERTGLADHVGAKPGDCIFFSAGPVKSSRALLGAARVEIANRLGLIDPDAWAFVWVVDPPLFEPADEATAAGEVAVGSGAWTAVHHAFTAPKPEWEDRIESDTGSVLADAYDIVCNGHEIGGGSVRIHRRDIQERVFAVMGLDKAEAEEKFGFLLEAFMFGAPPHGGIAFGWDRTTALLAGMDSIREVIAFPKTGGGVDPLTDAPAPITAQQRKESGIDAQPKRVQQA
As to the kind of experiment: Assay for Asp RNA synthetase-1 from Mycobacterium tuberculosis. Details: scale not given: direction of the effect not stated beside the values. Format: functional. Particulars: 30 µM.

The target in assay [2] is Shiga toxin 2 (Escherichia coli O157:H7) (UniProt P09385+P09386). Briefly: E. coli 0.157:H7 Shiga Toxin SOP - stx2 screening assay. Format: functional. Set-up: scale not given: direction of the effect not stated beside the values. The following applies: 30 µM.

In the case of `O=C(COC[C@H]1CC[C@H]2[C@H](CCN2c2ncccn2)O1)N1CCCC1`, the Percent Effect in assay [1] was -2.51%; in assay [2], -24.1%.
On the same counts, the results for `CN(Cc1ncc[nH]1)CC(c1cccs1)N1CCOCC1` (configuration not stated) are -3.41% and 4.34%.
The corresponding values for `CNS(=O)(=O)c1ccc(C(=O)N2CCCC2c2ccccc2)o1` (configuration not stated) are -0.871% and 34%.
Turning to `CN(C)S(=O)(=O)N1CC[C@]2(C[C@H](Oc3cccnc3)CO2)C1`, the Percent Effect in assay [1] is 9.53%; in assay [2], -27.2%.
On the same counts, the results for `CCN1CCN(S(=O)(=O)c2cc(C)c(Cl)cc2Cl)CC1` are -2.59% and -47.6%.
`COc1ncccc1CN1CCn2c(Cn3cncn3)cnc2C1`: the values for the Percent Effect in assay [1] and in assay [2] were -2.81% and -13.9%, respectively.
On the same counts, the results for `Cc1ccc(C)c(NC(=O)Nc2c[nH]c(=O)[nH]c2=O)c1` are -1.44% and 2.86%.
As to `O=C(c1cccc(N2CCCC2=O)c1)N1CCCC(n2cncn2)C1` (configuration not stated), the Percent Effect in assay [1] is -4.55%; in assay [2] it was 17.8%.
The corresponding values for `Cc1nnc(N2CCC(CN(C)C(C)C)CC2)c(C#N)c1C` are -0.173% and -25%.
On the same counts, the results for `CS(=O)(=O)CC(=O)N1C[C@@H]2COC[C@]2(c2nnc(C3CC3)o2)C1` are -1.72% and -40.1%.
On the same counts, the results for `CC(C)c1n[nH]c(C2CN(C(=O)C3=COCC3)CCO2)n1` (configuration not stated) are -3.88% and 17.2%.
For the compound `CO[C@H]1CCN(c2ncccn2)[C@H]1Cc1ccccc1`, the Percent Effect was 1.75% in assay [1] and -19.4% in assay [2].
For the compound `Cc1nc(C)n(C2CCCN(C(=O)c3ccccc3C)C2)n1` (configuration not stated), the Percent Effect in assay [1] came out at 0.173%; in assay [2] it was 18.2%.
With `COc1ccccc1C(=O)N(C)Cc1ncc(C)c(OC)c1C`, the results for the Percent Effect in assay [1] and in assay [2] were -4.81% and 11.8%, respectively.
On the same counts, the results for `Cn1ccnc1CN1C[C@@H](CN2CCC(CO)CC2)[C@@H](CO)C1` are -1.77% and 12.7%.
The corresponding values for `COc1cccc(CN(C)C(=O)CSc2ccc3c(c2)OCCO3)c1` are 0.12% and 7.23%.
As for `CC1CCCN(CCNC(=O)c2cncnc2C(C)C)C1` (configuration not stated), the Percent Effect in assay [1] was 0.418%; in assay [2], -17.1%.
On the same counts, the results for `Cc1nnc(N2C[C@@H](OCCCn3cccn3)[C@H]3OCCC[C@H]32)s1` are -3.42% and -13.8%.
The corresponding values for `COc1ccc(CNC(=O)NC2CCN(CC(F)F)CC2)cc1C` are -0.127% and -3.6%.
The corresponding values for `Cc1cccc(CN2C[C@@H]3COC[C@]3(CNC(=O)N3CCCC3)C2)n1` are 2.42% and 11.4%.
In the case of `Cc1ccc(CN2CC(C(=O)N3CCCC3)C3(CCOCC3)C2)s1` (configuration not stated), the Percent Effect in assay [1] is 10.8%; in assay [2], -7.63%.
`CN(Cc1cc2c(cc1OC(F)F)OCO2)Cc1nccn1C`: the Percent Effect in assay [1] is 3.96%; in assay [2] it was 2.09%.
The corresponding values for `CCc1ccc(S(=O)(=O)Nc2cn(C)cc(Br)c2=O)cc1` are -3.18% and -8.3%.
The corresponding values for `CC(=O)Nc1ccc(-n2ccc3nc(N4CCCC4)ncc3c2=O)cc1` are 4.09% and -9.95%.
With `CN(CCN1CCOCC1)C(=O)CCc1cccc(Cl)c1`, the Percent Effect was -4.7% in assay [1] and -13.5% in assay [2].
The corresponding values for `CS(=O)(=O)c1ccc(OCCNCc2ccc(F)cc2F)cc1` are 4.17% and -84.6%.
The corresponding values for `CC(C)(C)C(=O)NCCC(=O)NC(C)(C)c1ccc2c(c1)OCCO2` are 1.41% and -2.07%.
Take `Cc1ncsc1C(=O)Nc1cccc(OCC(F)F)n1`: the Percent Effect in assay [1] was -0.449%; in assay [2], 1.86%.
On the same counts, the results for `COc1ccc(C2Nc3ccccc3C3=NCCCN32)cc1OC` (configuration not stated) are 3.81% and -2.36%.
The corresponding values for `CCOC(=O)N1CCN(C(=O)CCn2ccc3c(OC)cccc32)CC1` are 0.389% and -14.3%.
On the same counts, the results for `CN(C)C(=O)c1ccc2c(c1)N(C)C(CC(=O)NC(C)(C)CO)CO2` (configuration not stated) are 1.87% and -25.6%.
Turning to `CCS(=O)(=O)N1CCO[C@H]2[C@H](OCC3CCCC3)CC[C@@H]21`, the figures for the Percent Effect in assay [1] and in assay [2] were -2.82% and -8.34%, respectively.
The corresponding values for `CCn1nnc2c1C(COC)CN(C(=O)COc1ccccc1)C2` (configuration not stated) are -1.42% and -31.2%.
The corresponding values for `COc1ccnc(N2CCN(C(=O)CCc3nccs3)CC2)n1` are -1.19% and -2.92%.
On the same counts, the results for `O=C(c1nc(COc2ccc3c(c2)OCO3)no1)N1CCCC1` are 6.21% and -63.7%.
With `Cn1cc(CN2CCCC3(CCN(c4nncs4)C3)C2)cn1` (configuration not stated), the values for the Percent Effect in assay [1] and in assay [2] were 6.31% and -11.3%, respectively.
On the same counts, the results for `Cn1ccc(-c2cc(C(=O)N3CCOCC3)c3ccccn23)n1` are 3.13% and -17.8%.
As to `CC(C)(C)c1nnc(CN2CCOC(Cn3cccn3)C2)o1` (configuration not stated), the Percent Effect in assay [1] is -6.74%; in assay [2], -2.05%.
On the same counts, the results for `CN(C)C(=O)CN1CCCCC1c1nc(N)ncc1-c1cccc(F)c1` (configuration not stated) are -1.78% and -2.08%.
On the same counts, the results for `O=C(CN1CCCCC1C1OCCO1)Nc1ccc(F)c(F)c1` (configuration not stated) are 3.65% and 3.89%.
Turning to `CCc1nc(CN(Cc2cccs2)CC2CCCO2)no1` (configuration not stated), the Percent Effect in assay [1] stood at 2.75%; in assay [2], 15%.
On the same counts, the results for `Cc1cn2c(n1)CCC(NC(=O)c1cc(C(C)C)no1)C2` (configuration not stated) are -4.01% and -5.41%.
`CN(C)c1cc(C(=O)N2CCN(S(C)(=O)=O)CC2)ccn1`: the results for the Percent Effect in assay [1] and in assay [2] were -0.122% and -36.9%, respectively.
On the same counts, the results for `Cc1cccc(C)c1NC(=O)CCNC(=O)c1ccoc1` are -1.5% and 15.3%.
Take `CCn1cnnc1CNC(=O)c1cc(Cl)ccc1OC`: the Percent Effect was 0.48% in assay [1] and -24.3% in assay [2].
On the same counts, the results for `CN(Cc1ccsc1)C(=O)CN1CCOC(Cn2cccn2)C1` (configuration not stated) are 0.463% and -18.6%.
